PG9 binder: binds the HIV-1 gp120 antibody PG9 | inhibition, % at 6.7 µM | actives 0.43% (n = 360,000) | AID 624416 | TR-FRET gp120-PG9 antibody binding; in the data active = inhibition above about 8.5%
MBD2 DNA inh: inhibitors of human MBD2 binding to methylated oligonucleotide. inhibition, % at 4.4 µM. Q9UBB5. TR-FRET. actives 0.31% (n = 370,000); in the data active = inhibition above about 13%
LEDGF integ inh: blocks HIV-1 LEDGF/p75-dependent DNA integration | TR-FRET IN-LEDGF/p75 DNA integration, Eu/Cy5 | inhibition, % at 3.7 µM | actives 0.64% (n = 370,000) | AID 743269;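 active = inhibition above the screen-wide mean plus 3 SD, cut at about 13% in these data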;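 note: signal is the Cy5 over europium emission ratio at 671 and 618 nm; 0% = plate median of compound wells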
rCAG RNA binder: r(CAG) repeat RNA binding; TO-PRO-1 dye displacement fluorescence; inhibition, % at 3 µM; actives 1.3% (n = 370,000); AID 651821;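 active = inhibition above the plate cutoff, the mean of all test compounds on that plate plus 3 SD, cut at about 35% in these data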;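 note: 0% = DMSO alone and 100% = 100 µM mitoxantrone as full dye displacement; higher means more dye released from RNA so lower well fluorescence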
UHRF1 binding: UHRF1 methyl-DNA binding inhibition; Q96T88; UHRF1 binding to methylated oligo, TR-FRET; inhibition, % at 4.4 µM; actives 0.75% (n = 370,000); AID 687016;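 note: UHRF1 SRA domain binding a hemimethylated CpG hairpin DNA probe; 0% = median of test compound wells and 100% = reference inhibitor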
DNMT1 inh: blocks human DNA methyltransferase DNMT1. AID 588458. actives 0.83% (n = 360,000). inhibition (reported as % activation of signal), % at 10 µM. P26358. DNMT1 molecular beacon, Hinp1I cleavage, fluorescence; in the data active = inhibition above about 50%
Target sequence (P26358 504-1616 limits assumed): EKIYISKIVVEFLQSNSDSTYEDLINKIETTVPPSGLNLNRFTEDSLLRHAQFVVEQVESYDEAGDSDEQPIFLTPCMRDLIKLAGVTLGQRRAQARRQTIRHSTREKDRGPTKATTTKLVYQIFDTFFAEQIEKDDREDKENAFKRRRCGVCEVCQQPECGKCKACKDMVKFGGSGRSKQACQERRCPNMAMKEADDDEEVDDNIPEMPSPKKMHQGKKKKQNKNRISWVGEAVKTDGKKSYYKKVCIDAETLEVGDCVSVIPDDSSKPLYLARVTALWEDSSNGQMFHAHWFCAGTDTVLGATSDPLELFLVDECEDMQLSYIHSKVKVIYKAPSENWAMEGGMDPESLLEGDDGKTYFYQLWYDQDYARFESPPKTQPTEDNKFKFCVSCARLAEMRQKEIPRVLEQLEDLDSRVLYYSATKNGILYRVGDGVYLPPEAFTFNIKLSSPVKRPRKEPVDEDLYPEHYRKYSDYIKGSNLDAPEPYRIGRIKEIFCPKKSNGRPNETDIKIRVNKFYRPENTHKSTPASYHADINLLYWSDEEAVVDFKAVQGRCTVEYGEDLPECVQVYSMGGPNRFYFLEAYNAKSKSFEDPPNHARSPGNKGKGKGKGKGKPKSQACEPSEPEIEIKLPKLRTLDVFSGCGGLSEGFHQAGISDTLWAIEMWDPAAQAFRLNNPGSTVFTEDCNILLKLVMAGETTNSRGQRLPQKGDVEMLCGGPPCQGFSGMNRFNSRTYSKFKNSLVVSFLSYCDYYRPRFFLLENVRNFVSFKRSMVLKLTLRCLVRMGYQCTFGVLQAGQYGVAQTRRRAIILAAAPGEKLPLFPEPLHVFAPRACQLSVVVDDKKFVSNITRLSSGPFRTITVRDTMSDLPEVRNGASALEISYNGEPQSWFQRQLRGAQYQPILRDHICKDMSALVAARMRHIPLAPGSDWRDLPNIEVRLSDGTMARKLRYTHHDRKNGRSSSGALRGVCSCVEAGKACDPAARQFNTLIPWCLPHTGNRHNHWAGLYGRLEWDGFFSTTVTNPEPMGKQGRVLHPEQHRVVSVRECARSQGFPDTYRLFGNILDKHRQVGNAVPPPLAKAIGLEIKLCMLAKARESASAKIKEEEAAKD
UHRF1 DNA bind: UHRF1 methyl-oligo binding inhibition as MBD2 counter-screen; shares compounds with MBD2 DNA inh; UHRF1 binding to methylated oligonucleotide, TR-FRET; inhibition, % at 4.4 µM; actives 25% (n = 1,000);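 note: UHRF1 SRA domain binding a labeled hemimethylated CpG hairpin DNA; 0% = vehicle only and 100% = reference inhibitor with vehicle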
MBD2 DBD conf: MBD2-DBD methyl-DNA binding inhibition, TR-FRET confirmation. shares compounds with MBD2 DNA inh. TR-FRET MBD2-DBD binding to methylated oligonucleotide. inhibition, % at 4.4 µM. actives 26% (n = 1,000). AID 720531; in the data active = inhibition above about 14%
Numbers without * were called inactive; i = inactive; . = no result given. Most compounds without a hit are left out; they make up all but 3.5% or so of the library. Cut-off read from the data, not from the text of the source, unless noted: active = inhibition above about 21%; inactive = the rest.

SMILES | PG9 binder | MBD2 DNA inh | LEDGF integ inh | rCAG RNA binder | UHRF1 binding | DNMT1 inh | UHRF1 DNA bind | MBD2 DBD conf
O=C(C1COc2ccccc2O1)N1CCOCC1 (configuration not stated) | 1 | 14* | -7 | -1 | 3 | 3 | 10 | 6
C#CCN(Cc1ccco1)C(=O)c1nnc2c3cc(OC)ccc3n(S(=O)(=O)c3ccc(OC)cc3)c2n1 | 6 | 26* | -3 | 15 | 1 | . | 6 | 20*
C=CCOc1ccc(CNCC2CCCO2)cc1 (configuration not stated) | -2 | 22* | 13 | 0 | 39* | 1 | 7 | 1
Cc1ccc(CN2C(=O)C3CCCN3c3ncccc32)cc1 (configuration not stated) | -2 | 52* | -2 | 10 | -2 | -4 | 5 | 3
COC(=O)[C@]12C[C@H](CC(=O)N3CCCCC3)C(=O)N(CCC3=CCCCC3)C1=C[C@H](COCc1ccccc1)O[C@@H]2C | 0 | 3 | -1 | 3 | 1 | . | . | .
Cc1ccccc1C(=O)N[C@@H](CC(C)C)C(=O)N1CCC[C@H]1C(=O)NCc1ccccc1 | -1 | 2 | -2 | -3 | -1 | . | . | .
NS(=O)(=O)c1ccc(-c2c(-c3ccccc3)sc3ccccc23)cc1 | 0 | 14* | 2 | 16 | 22* | 13 | 10 | 4
Cc1ccc2cccc(OCC(=O)Nc3cccc(S(=O)(=O)N4CCCC4)c3)c2n1 | 2 | 17* | -3 | 9 | 19 | -7 | -2 | 2
CCN(CC(=O)NC(C)(C)C)Cc1nc2c(Br)cc(Br)cc2c(=O)[nH]1 | 0 | 41* | 9 | 0 | -2 | 0 | 5 | 2
CC(C)NS(=O)(=O)c1ccc(OCC(=O)N2CCCC2)c(Cl)c1 | -1 | 24* | -4 | 1 | -1 | 2 | 4 | 6
CCCCn1c(N)c(N(CC(C)C)C(=O)C(C)SCc2nc3sc(C)c(C)c3c(=O)[nH]2)c(=O)[nH]c1=O (configuration not stated) | 1 | 20* | -2 | 0 | 0 | -3 | 6 | 0
Nc1ccccc1SCCS(=O)(=O)c1ccc(Cl)cc1 | -3 | 0 | -2 | 2 | 2 | 27 | . | .
O=C(NCc1ccncc1)C1CCCN(S(=O)(=O)c2cc(Cl)ccc2Cl)C1 (configuration not stated) | 0 | 3 | 1 | 2 | 0 | -2 | . | .
COc1ccc(OC)c(NC(=O)C2(C)CCN2CCOc2ccccc2)c1 (configuration not stated) | 1 | 4 | -3 | 4 | 0 | 1 | . | .
CCCCn1c(NC(=O)c2ccccc2)c(C#N)c2nc3ccccc3nc21 | 1 | 24* | 6 | 15 | 18 | 76* | -1 | 17*
COc1ccc(S(=O)(=O)CC(=O)c2cc3cccc(C)c3oc2=O)cc1 | . | . | . | . | . | 4 | . | .
CCC(=O)N1CCC1(C)C(=O)Nc1ccc(Cl)c(Cl)c1 (configuration not stated) | 1 | 2 | 0 | 3 | 2 | -4 | . | .
COc1ccc(Cc2c(C3CCCCC3)nc3ccc(Br)cn23)c(C)c1 | 1 | 4 | 1 | 8 | 19 | -2 | . | .
CC(C)COCc1ccc(O)c2ncccc12 | -2 | -2 | -2 | -2 | 14 | 4 | . | .
COc1ccccc1/C=C1\SC(=S)N(CCC(=O)NNC(=O)c2ccccc2OC)C1=O | -1 | -1 | 2 | 6 | -1 | 0 | . | .
COc1cccc(CNC(=O)C2(C)Oc3ccccc3NC2=O)c1 (configuration not stated) | 3 | 61* | 1 | 4 | 2 | 8 | 7 | 1
Cc1ccc(C(=O)C(C)OC(=O)CNS(=O)(=O)c2ccc(C)cc2)cc1 (configuration not stated) | 1 | 3 | 0 | 1 | 1 | 1 | . | .
COc1ccc(NC(=O)C2CCCN2C(=O)OCc2ccccc2)cc1 (configuration not stated) | 1 | -2 | 3 | 0 | -1 | -1 | . | .
COc1cc2sc3cc(NCC[C@@H]4CCCN4C)ccc3c(=O)c2cc1OC | -2 | 18* | 0 | 13 | 0 | -4 | 10 | 22*
CCOC(=O)[C@]12CCC=C1N(Cc1ccco1)C(=O)[C@H](CC(=O)NCCC(C)C)C2 | 0 | 8 | 0 | 3 | -1 | . | . | .
SMILES | PG9 binder | MBD2 DNA inh | LEDGF integ inh | rCAG RNA binder | UHRF1 binding | DNMT1 inh | UHRF1 DNA bind | MBD2 DBD conf
O=C(c1ccc(N2CCOCC2)cc1[N+](=O)[O-])N1CCOCC1 | 0 | 14* | -6 | -6 | 4 | 7 | 3 | -2
O=[N+]([O-])c1ccc(N/N=C/c2ccccc2O)cc1 | 0 | 1 | -2 | 27 | 1 | -7 | . | .
Cc1ccc(CC(=O)Nc2cccc(C)n2)cc1 | -1 | 15* | 4 | -3 | 20 | -3 | 6 | 3
COc1ccc(CNC(=O)c2ccc(-n3ccnc3)c3ccoc23)cc1OC | -2 | 14* | 1 | 0 | 23* | 31 | 12 | 13
CCOc1cc(N2CCOCC2)c(OCC)cc1NC(=O)COC(=O)c1cc(C)oc1C | 0 | 15* | -6 | 0 | 4 | 1 | 13 | 3
CC(C)(C)Nc1scc(-c2ccccc2)[n+]1-c1ccccc1 | 1 | 18* | 0 | -4 | 5 | 0 | 8 | 3
COc1ccc(/C=C2\SC(=S)N(CC(=O)N(C)C3CCS(=O)(=O)C3)C2=O)cc1 (configuration not stated) | -3 | -6 | 2 | 4 | -2 | -3 | . | .
Cc1cc(O)c2c(c1)C(=O)c1cc(O)cc(O)c1C2=O | -4 | -2 | -1 | 21 | 0 | -8 | . | .
CN(C(=O)c1cccs1)c1ccccc1C(=O)O | -1 | 16* | 12 | 2 | 32* | 0 | 8 | 4
N#CCCN(C(=O)COC(=O)c1ccc(S(=O)(=O)Nc2ccccc2)cc1)c1ccccc1 | 0 | -1 | -3 | 4 | -1 | -1 | . | .
O=C(O)C(C=C(Cl)Cl)N1CCOCC1 (configuration not stated) | 0 | 1 | -6 | 0 | 0 | 0 | . | .
Cc1cc(C(=O)NCCC(C)C)c2ccccc2n1 | -2 | 4 | -3 | -1 | -2 | -2 | . | .
C[C@@H]1CN([C@H](C)CO)C(=O)CCCn2nncc2CO[C@H]1CN(C)Cc1ccccc1C(F)(F)F | -1 | -2 | -11 | 0 | 1 | 0 | . | .
COc1cc(OC)c(-c2c3cc(O)c(=O)cc-3oc3cc(O)c(O)cc23)cc1OC | -11 | 15* | 84* | i | -3 | 17 | -38 | -10
